Among all 320,000 compounds or so, about 2,100 (0.66%) were called active. Another 53% or so got no clear call; they are omitted. Calls follow the shape of the dose curve; as a rule, active = well fitted inhibition curve with a large enough effect in the signal ratio, with a control signal flat (not every such curve was filed as active); inconclusive = small, poorly fitted or top-dose-only effect, or effect the other way, or a change in a side signal; inactive = flat fitted curve, though single readings scatter; the % refers to the signal ratio. Many of the other results were omitted from the sample, so actives are more common in it than they were.
Experiment: qHTS Assay for Lipid Storage Modulators in Drosophila S3 Cells;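 as to cell number change: cells counted by Cell Tracker Red CMTPX staining in the red channel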
Conditions: BODIPY lipid droplet fluorescence, 18-24 h, cells fed with added oleic acid; cell number change: measured here: cell count max response; series mostly up to 46.1 µM
Method in brief: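 Drosophila S3 cells loaded with oleic acid (400 uM, as added) and compounds at several concentrations; lipid droplets imaged by 488-nm laser-scanning cytometry, 500–530 nm intensity and object ratio to cell channel. Percent activity normalized to 20 uM Triacsin C.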
Potency is read from the fitted curve at half-maximal effect.

Row | Structure (SMILES) | Potency | cell number change [%] | outcome
1 | CCc1noc(C)c1C(=O)Nc1cccc2ncccc12 | 2.31 µM (active) | -8.65 | 
2 | CCOc1cc(C(=O)OCC(=O)N(C)c2ccccc2)cc(OCC)c1OCC | inactive | 9.01 | 
3 | COc1cc(Cl)nn(-c2ccccc2)c1=O | inactive | 0.264 | 
4 | O=C(O)c1cccc(NC(=S)NC(NC(=O)c2cccc([N+](=O)[O-])c2)C(Cl)(Cl)Cl)c1 (stereo unspecified) | inactive | -10.1 | 
5 | COC(=O)c1ccc(C23CC4(C2)[C@H](CN(CC2CCCCC2)[C@@H]4c2ccccc2)C3c2ccccc2)cc1 (stereo partly specified) | inactive | 12.7 | 
6 | CC(C)(C)NC(=O)C1CCC(CNS(=O)(=O)c2cccc3nsnc23)CC1 (stereo unspecified) | 18.4 µM (active) |  | 
7 | CCOc1ccccc1NS(=O)(=O)c1ccc2c(c1)N(C)CCO2 | 7.31 µM (active) | -20.1 | 
8 | CN(C)c1ccc(/C=N/NC(=O)c2ccccc2O)o1 | inactive |  | 
9 | COC(=O)C1(Cc2cc(-c3cccc(Br)c3)no2)CCN(C(=O)OC(C)(C)C)CC1 | inactive | 7.19 | 
10 | CCOc1ccc(CCNC(=O)c2cc(C)nc3ccccc23)cc1OCC | inactive | 1.62 | 
11 | O=[N+]([O-])/C=C/c1cn(Cc2ccc(F)cc2)c2ccccc12 | 20.6 µM (active) | -17.9 | 
12 | COc1ccc(NC(=O)c2cc(S(=O)(=O)N3CCCCC3)ccc2OC)cc1 | inactive | -15.6 | 
13 | CC(C)(C)C(=O)COC(=O)c1ccc(O)cc1 | inactive | 15.5 | 
14 | CS(=O)(=O)N(CC(=O)NCC1CCCO1)c1ccc(Cl)c(Cl)c1 (stereo unspecified) | inactive | -7.69 | 
15 | O=C(Cc1ccccc1)NC1CCN(C(=O)NCc2ccccc2)CC1 | inactive | -0.661 | 
16 | COc1ccc(OC)c(N=CC2=C(O)CC(C)(C)CC2=O)c1 | inactive | 25.1 | 
17 | O=C(Cn1cncn1)NCc1cccc2ccccc12 | inactive | -12.1 | 
18 | C[C@@H](NC(=O)c1nc[nH]c1C(=O)NCC(=O)OC(C)(C)C)c1ccccc1 | inactive | 2.99 | 
19 | COc1ccccc1CN1CCSCC1 | 23.1 µM (active) | -20 | 
20 | O=C(CCS(=O)(=O)c1ccc(F)cc1)Nc1nc(-c2ccncc2)cs1 | inactive | -16.7 | 
21 | Oc1[nH]c2ccccc2c1N=Nc1c(F)c(F)c(Cl)c(F)c1F | inactive | -0.455 | 
22 | COc1ccc(Cl)cc1NS(=O)(=O)c1cccc(C(=O)NCC(c2ccco2)N(C)C)c1 (stereo unspecified) |  |  | inactive [at 0.369 µM]
23 | Cc1cccc(N2CCN(C(=O)C(NS(=O)(=O)c3cccs3)c3ccccc3)CC2)c1C (stereo unspecified) | inactive | -2.06 | 
24 | COc1cc(S(=O)(=O)N(C)C)ccc1F | inactive | -10.1 | 
25 | Cn1cc(-c2ccc(Cl)cc2)cc(C#N)c1=O | inactive |  | 
26 | Nc1cccc2c1C(=O)N(C(=O)/C=C/c1cccc(F)c1)C2=O | inactive | -23.5 | 
27 | CC(=O)c1ccc(NC2OC(CO)C(O)C(O)C2O)cc1 (stereo unspecified) | 32.6 µM (active) | -9.97 | 
28 | Cc1cccc(N(CC(=O)NC2CC3CCC2C3)S(=O)(=O)c2ccccc2)c1 (stereo unspecified) | 20.6 µM (active) | -12.9 | 

Row | Structure (SMILES) | Potency | cell number change [%] | outcome
29 | FC(F)(F)c1cc(C(F)(F)F)c2ccc(N3CCN(c4ncccn4)CC3)nc2n1 | inactive | 9.76 | 
30 | Cc1cc2cc(CN(Cc3cccs3)S(=O)(=O)c3ccc4c(c3)OCCO4)c(=O)[nH]c2cc1C | inactive | 5.28 | 
31 | COC(=O)Nc1ccc(S(=O)(=O)N2CCN(c3ccc(F)cc3)CC2)cc1 | inactive |  | 
32 | CC(=O)Nc1ccc(Nc2c([N+](=O)[O-])c(=O)n(-c3ccccc3)c3ccccc23)cc1 | inactive | 12.5 | 
33 | O=[N+]([O-])c1cccc(S(=O)(=O)N2CCCCC2)c1 | inactive | 2.7 | 
34 | O=C(CCCN1C(=O)/C(=C\c2cccs2)SC1=S)Nc1cc([N+](=O)[O-])ccc1O | inactive |  | 
35 | CC1=NN(C(N)=S)C(=O)C1N=Nc1ccccc1C (stereo unspecified) | inactive | 2.36 | 
36 | COc1ccccc1C1=CC(=O)C[C@H](c2ccc(Cl)cc2)C1 | inactive | -15.5 | 
37 | COc1ccc(N2C(=O)C3CCCN3C2c2cccs2)cc1 (stereo unspecified) | 8.2 µM (active) |  | 
38 | N#C/C(=C/c1cccc([N+](=O)[O-])c1)c1nnc2n1CCCCC2 | 2.59 µM (active) | -13.7 | 
39 | O=C(CSC1=NS(=O)(=O)c2ccccc2N1)Nc1ccccc1F | 6.51 µM (active) | -3.42 | 
40 | O=C(Nc1ccc(S(=O)(=O)N2CCc3ccccc32)cc1)C(F)(F)F | inactive | -4.4 | 
41 | COc1ccc(/C=N/N=C2/NC(=O)C(c3ccccc3)(c3ccccc3)S2)cc1 | 16.4 µM (active) | 1.45 | 
42 | COc1ccc(CN(CC(=O)NCc2ccccc2)C(=O)c2csnn2)cc1 | inactive | 1.68 | 
43 | O=c1[nH]c(C2CCN(S(=O)(=O)c3ccccc3)CC2)nc2c1nnn2Cc1cccc(Cl)c1 | inactive | 26.3 | 
44 | C=CCNC(=S)/N=c1/ccccn1C | inactive | -1.1 | 
45 | CCN(CC(=O)NCc1ccc(F)cc1)C(=O)c1cccnc1SC | inactive | 23.4 | 
46 | COc1ccc(N(CC(=O)NCc2ccccc2OC)S(=O)(=O)c2ccccc2)cc1 | 8.2 µM (active) | 10.9 | 
47 | CC(=O)c1ccccc1C(=O)N1CCCC(CNC(=O)c2ccccc2Cl)C1 (stereo unspecified) | inactive |  | 
48 | CCOC(=O)c1cc(C)nc(Sc2ccc(C)cc2)c1C#N | inactive | 3.68 | 
49 | CCN1C(=O)[C@H]2[C@@H](c3ccc(-c4ccc(OC)cc4)cc3)N[C@@](CC(C)C)(C(=O)OC)[C@H]2C1=O | inactive | 12.8 | 
50 | O=C(CSc1ncnc2ccccc12)Nc1ccc2c(c1)OCCO2 | inactive |  | 
51 | O=C(C1=C[C@@H](C2CC2)C[C@@H](OCc2ccc(CO)cc2)O1)N1CCOCC1 | inactive | -6.29 | 
52 | O=S(=O)(Nc1cccc(-n2cnnn2)c1)c1ccccc1 | inactive | -16.7 | 
53 | CCCN1C(=O)C2C(C(=O)Nc3cccc(OC)c3)C3C=CC2(O3)C1C(=O)NC1CCCCC1 (stereo unspecified) | inactive | 1.47 | 
54 | O=C(O)c1ccc(-c2nnc(-c3cccc(Br)c3)o2)cc1 | inactive | 12.2 | 
55 | O=C(C1=C(O)C(=O)N(CC2CCCO2)C1c1cccc(O)c1)c1ccco1 (stereo unspecified) | inactive | -19.7 | 

— PubChem BioAssay AID2685 (National Center for Advancing Translational Sciences (NCATS), 2010)
